Inconclusive results are not listed. A number with no mark means an inactive call. The source made the active and inactive calls. The call rests on the fitted dose curve; in most records, active means well fitted cell-killing curve with a large enough effect; inconclusive means small, poorly fitted or top-dose-only effect, or effect the other way; inactive means no such curve, though single readings can be large or run the other way.
assay: Quantitative High-Throughput drug screen in 47 multiple myeloma cell lines against the NCATS MIPE library collection: INA6_PLB cell viability assay (AID 1918965; further: nearly all actives have a fitted effect of over 55% in size); settings: INA6 myeloma viability, CellTiter-Glo ATP luminescence, 48 h; series mostly up to 45.8 µM; viability (% of control): at the top concentration
Source text: PI: Beverly A. Mock Ph.D.
Laboratory of Cancer Biology and Genetics,
Center for Cancer Research, National Cancer Institute,
National Institute of Health, Bethesda, Maryland
Drug resistance and disease progression are common in multiple myeloma (MM) patients, underscoring the need for new therapeutic combinations. […] We hypothesized that effective combinations would reduce MYC expression and enhance p16 activity. […] These preclinical data identify potentially useful drug combinations for evaluation in drug-resistant MM and reveal potential mechanisms of combined drug sensitivity.
Described herein is the primary MIPE qHTS used to cherrypick compounds. Validated compounds were then further tested for potential synergistic activiy.
[1] Peat TJ, Gaikwad SM, Dubois W, Gyabaah-Kessie N, Zhang S, Gorjifard S, Phyo Z, Andres M, Hughitt VK, Simpson RM, Miller MA, Girvin AT, Taylor A, Williams D, D'Antonio N, Zhang Y, Rajagopalan A, Flietner E, Wilson K, Zhang X, Shinn P, Klumpp-Thomas C, McKnight C, Itkin Z, Chen L, Kazandijian D, Zhang J, Michalowski AM, Simmons JK, Keats J, Thomas CJ, Mock BA. Drug combinations identified by high-throughput screening promote cell cycle transition and upregulate Smad pathways in myeloma. Cancer Lett. 2023 Aug 1;568:216284. doi: 10.1016/j.canlet.2023.216284. Epub 2023 Jun 24. PMID: 37356470; PMCID: PMC10408729.
SEQUENCE No. (e.g., 1, 2, 3, etc.); […] (e.g., Cells, Incubation, Reagent, etc.); VALUE and DESCRIPTION.
1; Cells; 5 uL; white, solid bottom 1536-well Greiner assay plate.
2; Compounds; 23 nL; Kalypsis pin tool (Wako USA) equipped with a 1536-well pin head to transfer to the assay plates.
3; Incubation; 48 hours; 37C incubation.
4; Reagent;5uL; CellTiter Glo (Promega).
5; Detector; 425V; Luminescence; Viewlux PerkinElmer.
NOTES (numbers refer to Sequence numbers above)
1. The cell-based screening methods employed in this study were like those previously published. Briefly, the corresponding myeloma cell lines were screened in 1,536-well plates with 500 cells, 5-uL per well for inhibition of cell viability (assessed by measuring ATP levels with CellTiterGlo).
2. NCATS MIPE 4.0 library of approved and investigational drugs were added using the Kalypsis pin tool. Wells treated with DMSO only for 100% viability and media only wells for 0% viability were used as controls.
3. The assay plates were covered and incubated for 48 hours in a 37C, 5% CO2 incubator with controlled humidity.
4. After 48 hours, CellTilter-GloTM luminescent substrate mix (Promega) reagent was added to the assay plate and plates we incubated for 5 min at room temperature.
5. Signal was measured as median relative luminescence units on a ViewLux (PerkinElmer) multiplate reader.
[1] Heske CM, Davis MI, Baumgart JT, Wilson K, Gormally MV, Chen L, Zhang X, Ceribelli M, Duveau DY, Guha R, Ferrer M, Arnaldez FI, Ji J, Tran HL, Zhang Y, Mendoza A, Helman LJ, Thomas CJ. Matrix Screen Identifies Synergistic Combination of PARP Inhibitors and Nicotinamide Phosphoribosyltransferase (NAMPT) Inhibitors in Ewing Sarcoma. Clin Cancer Res. 2017 Dec 1;23(23):7301-7311. doi: 10.1158/1078-0432.CCR-17-1121. Epub 2017 Sep 12. PMID: 28899971; PMCID: PMC6636827.
Potency means the concentration at half of the fitted maximal effect.

Structure (SMILES)	Potency	viability (% of control) [%]
CC(C)c1ccc(Cn2ccc3c4c(N)nc(NC5CC5)nc4ccc32)cc1	1480 nM (active)	–
CC[C@H]1CN2CCc3cc(OC)c(OC)cc3[C@H]2C[C@@H]1C[C@@H]1NCCc2cc(OC)c(OC)cc21	52.6 nM (active)	–
Clc1cccc(-n2nnnc2NCc2ccccc2Oc2ccccn2)c1Cl	–	118
COc1cc2c(Nc3ccc(NC(=O)c4ccccc4)cc3)ncnc2cc1OCCCN1CCOCC1	11800 nM (active)	–
CC[C@@]1(O)C(=O)OCc2c1cc1n(c2=O)Cc2cc3cc(O)ccc3nc2-1	16.6 nM (active)	–
C=CC(=O)Nc1cc2c(Nc3ccc(F)c(Cl)c3)ncnc2cc1C#CC(C)(C)N1CCN(C)CC1	418 nM (active)	–
COC(=O)c1ccc2c(C(=Nc3ccc(N(C)C(=O)CN4CCN(C)CC4)cc3)c3ccccc3)c(O)[nH]c2c1	8330 nM (active)	–
CC(C)[C@H](C(=O)Nc1ccc(C(=O)NO)cc1)c1ccccc1	235 nM (active)	–
Cc1ccc(C(N)=O)cc1Nc1nccc(-c2cn(C(C)C)c3cnccc23)n1	2640 nM (active)	–
c1nc2nc(Nc3ccc(N4CCOCC4)cc3)nc(NC3CCCCC3)c2[nH]1	2960 nM (active)	–
CC(C)(C)NC(=O)[C@H]1CN(Cc2cccnc2)CCN1C[C@@H](O)C[C@@H](Cc1ccccc1)C(=O)N[C@H]1c2ccccc2C[C@H]1O	20900 nM (active)	–
CN1CCN(c2cc(C(=O)Nc3ccc4c(c3)-c3c(c(C(N)=O)nn3-c3ccc(F)cc3)CC4)c(Cl)cn2)CC1	1050 nM (active)	–
COc1cc2c(NC3CCN(C(C)C)CC3)nc(C3CCCCC3)nc2cc1OCCCN1CCCC1	3720 nM (active)	–
COc1cc2c(Oc3ccc(NC(=O)C4(C(=O)Nc5ccc(F)cc5)CC4)cc3F)ccnc2cc1OCCCN1CCOCC1	7430 nM (active)	–
Cc1cnc(-c2cnc(NCCNc3ccc(C#N)cn3)nc2-c2ccc(Cl)cc2Cl)[nH]1	2350 nM (active)	–
COC(=O)Nc1ccc(-c2nc(N3CCOCC3)c3cnn(C4CCN(Cc5cccnc5)CC4)c3n2)cc1	46.9 nM (active)	–
COc1cc2c(cc1-c1c(C)noc1C)ncc1[nH]c(=O)n([C@H](C)c3ccccn3)c12	264 nM (active)	–
Cc1ccc2nc(NC(=O)CSc3nc4c(c(=O)n3-c3ccccc3)SCC4)sc2c1	8330 nM (active)	–
CC(C)(O)c1cc2nc(-c3cnc(N)nc3)nc(N3CCOCC3)c2s1	743 nM (active)	–
CC(C)c1noc(N2CCC(COc3ccc(-c4ccc(S(C)(=O)=O)cc4)nc3)CC2)n1	1870 nM (active)	–

Structure (SMILES)	Potency	viability (% of control) [%]
CC(=O)SC[C@@H](C)C(=O)N1CCC[C@H]1C(=O)N[C@@H](Cc1ccccc1)C(=O)O	–	199
C=CC(=O)Nc1cccc(Oc2nc(Nc3ccc(N4CCN(C)CC4)cc3OC)ncc2Cl)c1	469 nM (active)	–
CCN(CC)CCCCNc1ncc2cc(-c3cc(OC)cc(OC)c3)c(NC(=O)NC(C)(C)C)nc2n1	16600 nM (active)	–
CC(C)CC(=O)Nc1n[nH]c2c1CN(C(=O)C1CCN(C)CC1)C2(C)C	296 nM (active)	–
CCc1c2c(nc3ccc(O)cc13)-c1cc3c(c(=O)n1C2)COC(=O)[C@]3(O)CC	1 nM (active)	–
COc1ccc(OC)c(-c2nnc3ccc(-c4ccc(OC)c(O[C@@H]5CCOC5)c4)nn23)c1	5900 nM (active)	–
CCN(CC)CCNC(=O)c1ccc2nc(-c3ccccc3)c(-c3ccc(CN4CCC(n5c(=O)[nH]c6ccccc65)CC4)cc3)nc2c1	296 nM (active)	–
COc1cc2c(Oc3ccc4[nH]c(C)cc4c3F)ncnc2cc1OCCCN1CCCC1	9350 nM (active)	–
O=C(NC1CCNCC1)c1[nH]ncc1NC(=O)c1c(Cl)cccc1Cl	590 nM (active)	–
Nc1nc(NCCNc2ncc(-n3ccnc3)c(-c3ccc(Cl)cc3Cl)n2)ccc1[N+](=O)[O-]	1180 nM (active)	–
Clc1ccc2ncc(-c3cccc(NC4CNC4)n3)n2c1	5900 nM (active)	–
Cc1cc(Nc2ncnc3ccc(-c4ccc(CNCCS(C)(=O)=O)o4)cc23)ccc1Oc1ccn2ncnc2c1	1870 nM (active)	–
O=C(Nc1nc2cccc(-c3ccc(CN4CCS(=O)(=O)CC4)cc3)n2n1)C1CC1	3320 nM (active)	–
Clc1cccc(-c2nnnn2Cc2cccnc2)c1Cl	–	92.5
CC1(C)CCC(c2ccc(Cl)cc2)=C(CN2CCN(c3ccc(C(=O)NS(=O)(=O)c4ccc(N[C@H](CCN5CCOCC5)CSc5ccccc5)c(S(=O)(=O)C(F)(F)F)c4)cc3)CC2)C1	5900 nM (active)	–
CN(C1CCc2c(c3ccccc3n2CC(=O)O)C1)S(=O)(=O)c1ccc(F)cc1 (stereo not given)	–	136
O=C(Cc1ccc(-c2ccc(OCCN3CCOCC3)cc2)cn1)NCc1ccccc1	16.6 nM (active)	–
CC(C)=CCCC(C)=CCCC(C)=CCSc1ccccc1C(=O)O	18700 nM (active)	–
CC1(C)CC(=O)c2c(C(F)(F)F)nn(-c3ccc(C(N)=O)c(NC4CCC(OC(=O)CN)CC4)c3)c2C1 (stereo not given)	118 nM (active)	–
C1Cc2[nH]nc(-c3nn[nH]n3)c2C1	–	131

Reference: PubChem BioAssay (NCATS)
